Source: PubChem
PLK1 PBD inh: PLK1 (human) polo-box domain binding inhibition | P53350 | Plk1 PBD binding of FITC phosphopeptide, fluorescence polarization | Potency, µM, actives largely listed as inhibitors | 2.8% of 360,000 active | AID 720504; further: series mostly up to about 57 µM; nearly all actives have a fitted effect of over 65% in size
BAZ2B inh: BAZ2B (human) inhibition. Q9UIF8. AlphaScreen BAZ2B-H3K14Ac peptide displacement. Potency, µM (titrated, usually from 114 µM), actives largely listed as inhibitors. 4.4% of 360,000 active. AID 504333; further: nearly all actives have a fitted effect of over 60% in size
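AlphaScreen displacement: compounds (up to 110uM) incubated 30 min at room temperature with a preformed 50 nM BAZ2B/50 nM biotinylated H3K14Ac peptide complex in PBS pH 7.4 with Tween-20. Donor and acceptor beads at 10 ug/mL final added, 20 min light-protected before reading.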
G9a inh: G9a (human) methyltransferase inhibition; G9a H3K9 monomethylation, AlphaScreen, 2 h; Potency, µM (doses to about 102 µM), usual class: inhibitors; 8.8% of 350,000 active; AID 504332; further: nearly all actives have a fitted effect of over 75% in size
Target sequence (Q96KQ7 913-1193 limits assumed): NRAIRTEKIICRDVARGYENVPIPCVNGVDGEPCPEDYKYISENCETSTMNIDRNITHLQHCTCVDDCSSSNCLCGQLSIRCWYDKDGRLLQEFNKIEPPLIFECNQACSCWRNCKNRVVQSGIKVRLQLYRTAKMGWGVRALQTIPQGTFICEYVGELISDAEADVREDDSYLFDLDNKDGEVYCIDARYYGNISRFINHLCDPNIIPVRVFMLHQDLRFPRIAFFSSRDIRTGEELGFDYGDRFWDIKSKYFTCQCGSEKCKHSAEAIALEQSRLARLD
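Quantitative HTS format: methyltransferase activity on a biotin-tagged H3K9 peptide is measured by AlphaScreen, using a rabbit anti-monomethyl-H3K9 antibody with streptavidin donor and anti-IgG acceptor beads. Final levels are 20 nM enzyme, 500 nM peptide, 20 uM SAM; 2 h RT.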
HP1b chromo inh: inhibitors of HP1-beta chromodomain binding to methylated histone tails; 0.56% of 390,000 active; P83916; AID 540317; Potency, µM (highest dose often 114 µM), hits mostly inhibitors; AlphaScreen HP1-beta / biotin-H3K9me3 peptide binding; further: nearly all actives have a fitted effect of over 70% in size
Target sequence (P83916 whole entry, looked up): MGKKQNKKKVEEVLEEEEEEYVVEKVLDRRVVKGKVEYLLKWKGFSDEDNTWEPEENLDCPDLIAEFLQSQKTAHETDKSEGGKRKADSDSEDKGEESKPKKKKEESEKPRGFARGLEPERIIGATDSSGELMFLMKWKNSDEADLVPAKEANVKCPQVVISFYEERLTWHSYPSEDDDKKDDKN
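HP1-beta protein (50 nM final) preincubated 30 min at room temperature with biotinylated H3(1-18)K9me3 peptide (50 nM) in PBS pH 7.4, 0.01% Tween-20, then compound added for 30 min. AlphaScreen streptavidin donor/nickel chelate acceptor beads (10 ug/mL final), 30 min dark, luminescence read.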
JMJD2A Tudor inh: blocks the human JMJD2A Tudor domain | O75164 | Potency, µM (doses to about 114 µM), usual class: inhibitors | AID 504339 | 4.4% of 390,000 active | AlphaScreen JMJD2A-Tudor / H3K4me3 peptide binding; further: nearly all actives have a fitted effect of over 50% in size
Sfp PPTase inh: blocks B. subtilis Sfp PPTase activity; Q9F4F7; Biochemical Sfp PPTase activity, qHTS; Potency, µM, most hits filed as inhibitors; 3.5% of 310,000 active;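 further: the enzyme is Sfp with the accession as filed and its product quenches rhodamine fluorescence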
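Step 1, compound plus 15 nM Sfp-PPTase, 15 min, room temperature. Step 2, add rhodamine-CoA (5 uM) and BHQ-2-YbbR (12.5 uM). Step 3, read 525/598 nm fluorescence at 0 and 30 min.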
Hits are given with their value; i = inactive; ? = inconclusive; nt = no result given; [ ] = remark or other dose. Hits are enriched below; roughly 12% of the tested compounds scored in any of these assays. The call rests on the fitted dose curve; in most records, active means well fitted curve in the direction sought with a large enough effect; inconclusive means small, poorly fitted or top-dose-only effect, or another doubt; inactive means no such curve, though single readings can be large; an effect the other way counts as inactive or inconclusive.

SMILES	PLK1 PBD inh	BAZ2B inh	G9a inh	HP1b chromo inh	JMJD2A Tudor inh	Sfp PPTase inh
CCC1CN(C(=O)Nc2cc(C)cc(C)c2)c2ccccc2O1 (stereo unspecified)	nt	?	?	i	i	nt
COc1ccc(C(C)=O)cc1COC(=O)CCNS(=O)(=O)c1ccc(C)cc1	?	i	50.1µM	i	i	nt
CCN(CC)S(=O)(=O)c1ccc(N2CCCCC2)c(NC(=O)/C=C/c2ccc(OC)c(OC)c2)c1	i	i	i	i	i	i
N#Cc1ccccc1S(=O)(=O)N1CCN(C(=O)C2CCC2)CC1	i	i	i	i	i	nt
CCOC1=C/C(=C/c2c(N)n3nc(CC(=O)N4CCCCC4)sc3nc2=O)C=CC1=O	?	?	50µM	i	?	i
O=C(CCNC(=O)C1CCN(S(=O)(=O)c2ccccc2)CC1)Nc1cccc(C(F)(F)F)c1	i	i	i	i	i	i
Cc1nc(NC(=S)NC(=O)c2cncc(Br)c2)ccc1Br	21.2µM	i	nt	i	17.8µM	?
CCS(=O)(=O)N1CCN(c2nc(-c3ccccc3)cs2)CC1	i	i	13µM	i	i	?
CC(C)c1cc(C(=O)N/N=C/c2ccco2)n[nH]1	7.5µM	i	i	i	i	i
Cc1cccc(C)c1OCCCCn1c(C2CC(=O)N(c3ccc(F)cc3)C2)nc2ccccc21 (stereo unspecified)	nt	i	14µM	i	?	nt
COc1cc(/C=C2\CCOC2=O)cc(OC)c1OC	i	i	i	i	i	i
CC1CCC2(CC1)NC(=O)N(CC(=O)Nc1ccc(F)cc1)C2=O (stereo unspecified)	i	i	i	i	i	nt
CN(C)CCCn1c(SCc2c(Cl)cccc2Cl)nnc1-c1ccncc1	i	71µM	10µM	?	20µM	i
CN1CCCN(Cc2ccccc2Br)CC1	i	?	22.4µM	?	0.891µM	79.4µM
CCC(=O)Nc1ccc(NC(=O)Cc2ccccc2)cn1	i	?	56.2µM	i	i	i
Cc1ccc(Nc2nc(N)c([N+](=O)[O-])c(N3CCCC(C)C3)n2)cc1C (stereo unspecified)	i	?	20µM	?	25µM	i
Cc1ccc(S(=O)(=O)c2ccc([N+](=O)[O-])o2)cc1	0.84µM	nt	nt	i	?	nt
O=C(CN(c1ccc(Cl)cc1)S(=O)(=O)c1ccc(Cl)c([N+](=O)[O-])c1)NCCc1ccccc1	i	i	50µM	i	i	i
CC(=NN(Cc1ccccc1)c1ccccc1)c1ccccc1	i	nt	nt	i	i	nt
N#CCCN1CCN(CCC#N)C1=S	i	nt	nt	i	i	nt
O=C(c1cc(-c2cccc(O)c2)on1)N1CCN(C(c2ccccc2)c2ccccc2)CC1	i	i	45µM	i	?	i
Clc1ccc(-c2nnc(C3CC3)o2)cc1	i	i	i	i	i	i
O=C(COC(=O)c1sc2ccccc2c1Cl)NC1CCCCC1	i	i	i	i	i	?
O=C(O)c1[nH]c2ccccc2c1C(c1cc(Cl)cc([N+](=O)[O-])c1O)c1c(C(=O)O)[nH]c2ccccc12	7.52µM	?	nt	i	?	i
Nc1c(N=Nc2ccc(-c3ccc(N=Nc4cc(S(=O)(=O)O)c5ccccc5c4N)cc3)cc2)cc(S(=O)(=O)O)c2ccccc12	nt	nt	3.5µM	nt	nt	45µM
SMILES	PLK1 PBD inh	BAZ2B inh	G9a inh	HP1b chromo inh	JMJD2A Tudor inh	Sfp PPTase inh
CCCn1c(N)c(N(CCOC)C(=O)CSCC(=O)Nc2cccc(C)c2)c(=O)[nH]c1=O	i	i	50.1µM	i	i	nt
O=C(CCCn1c(=S)[nH]c2ccccc2c1=O)N1CCCCC1	i	i	?	i	56.2µM	i
CC12CCC(c3nnc(SCc4ccc(Cl)cc4)nc31)C2(C)C (stereo unspecified)	i	i	i	i	i	i
CCCCOc1ccc(C2/C(=C(\O)c3ccc4c(c3)OCCO4)C(=O)C(=O)N2CCCN2CCOCC2)cc1 (stereo unspecified)	i	i	?	i	i	i
CN(/N=C\c1ccc(O)c(O)c1)c1nc(-c2ccccc2)cc(-c2ccccc2)n1	i	39.8µM	39.8µM	?	?	?
NC(=O)COc1ccc(C(=O)NCC2(N3CCOCC3)CCCCC2)cc1	i	i	i[12.7 µM]	i	i	nt
CCOc1ccccc1NC(=O)COc1coc(CN2CCCc3ccccc32)cc1=O	i	?	50µM	i	?	nt
CCCCNC(=O)CCC(=O)N1CCN(C(c2ccccc2)c2ccccc2)CC1	i	79µM	i	i	i	i
COc1ccc(C(CNC(=O)c2ccc3c(c2)OCCO3)N(C)C)cc1 (stereo unspecified)	i	i	i	i	i	i
COc1ccc(/C=C2\N=C(C)OC2=O)cc1OC(C)=O	i	i	28µM	i	i	i
Cc1ccc(NC(=O)c2c(NC(=O)c3ccc(F)cc3)sc3c2CCCC3)cc1C	nt	i	?	i	i	nt
Cc1cccc(C)c1NC(=O)C(c1ccccc1F)n1c(=O)c(-c2cc3ccccc3[nH]2)nc2ccccc21 (stereo unspecified)	i	nt	nt	nt	nt	nt
COc1cc(OC)cc(C(=O)N2CCC(C(=O)NCCc3ccccc3)CC2)c1	i	i	nt	i	i	i
CCOc1ccc(NCc2cccn2-c2nnc(N3CCC(C(=O)NCCCN4C(C)CCCC4C)CC3)s2)cc1 (stereo unspecified)	?	40µM	40µM	i	56µM	i
O=C(/C=C/NCC(=O)c1ccccc1)c1ccc(Br)cc1	i	i	6.31µM	i	i	i
CC1(C)Cc2c(sc3nn[nH]c(=O)c23)CO1	?	i	31.6µM	i	i	i
S=C(NCc1ccncc1)Nc1ccc(Cl)c(Cl)c1	i	i	i	i	i	i
COc1cc(CNC(=O)c2cc(-c3ccc(F)cc3C)n[nH]2)cc(OC)c1	i	nt	nt	nt	nt	nt
COc1ccc(/C=C/C(=O)c2ccc[nH]2)c(OC)c1OC	i	i	i	i	i	i
S=c1nc(-c2ccccc2)[nH]c2ccccc12	i	i	50µM	i	i	i
COc1ccc(CN2CCN(Cc3ccc(CO)o3)CC2CCO)cc1C (stereo unspecified)	i	i	i	i	i	i
COC(=O)/C=C/c1c(C)nc(NCc2ccccc2)nc1Cl	i	?	50µM	i	i	i
CS(=O)(=O)N(CC(=O)N1CCN(Cc2ccc3c(c2)OCO3)CC1)Cc1ccc(Cl)cc1	i	56µM	?	i	i	i
C/C(CC1CC2=C(CC1(C)C)C(C)(C)CCC2)=N\NC(N)=S (stereo unspecified)	16.8µM	i	31.6µM	?	i	?
CCN1C(=NCC2CC2)N[C@@H](c2cccc(C(F)(F)F)c2)C(C(=O)OC)=C1C	i	i	i[12.7 µM]	i	i	i
Oc1cccc(/C=N/Nc2cccc3cccnc23)c1	i	?	35µM	?	?	45µM
CC(C)(C)OC(=O)NCC(=O)NNC(=O)c1nc2ccccc2[nH]1	nt	nt	nt	nt	i	nt
CCOC(=O)c1cnc2ccc(C)cc2c1NCCO	i	i	i	i	i	i
CC(CCc1ccccc1)NC(=O)CCNC(=O)c1ccccc1Cl (stereo unspecified)	i	nt	nt	i	i	nt
